In the supplement of paper PMC12669797:
Where “and” joins values, the source holds several entries; their conditions need not be identical. Equal entries are not always repeated.

Columns and labels:
ES2 = assay: cell viability relative to DMSO control (MTS) (fraction of DMSO control); higher = more viable cells / less growth inhibition; conditions: 10 µM; 48 h
Procedure, shortened: (§1)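 TOV-21G and ES2 clear cell carcinoma cells were plated in 96-well plates at 5000 cells per well, grown for 24 h, and then exposed to a 367-compound […] library at a final concentration of 10 µM, with vehicle alone in control wells. An MTS assay (CellTiter 96 AQueous One Solution) was read 48 h later according to the manufacturer's protocol. Viability is reported as a fraction of the vehicle control.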

TOV-21G = assay: as above; conditions: 10 µM; 48 h
Procedure, shortened: as §1

| Structure (SMILES) | cell viability (ES2) | cell viability (TOV-21G) |
| --- | --- | --- |
| CCN(CC)CCNC(=O)c1c(C)[nH]c(/C=C2\C(=O)Nc3ccc(Cl)cc32)c1C | 0.254 | 0.222 |
| CCN(CC)CCNC(=O)c1c(C)[nH]c(/C=C2\C(=O)Nc3ccc(F)cc32)c1C [sunitinib malate] | 0.439 | 0.555 |
| COc1cc(Nc2ncc3c(n2)-c2ccc(Cl)cc2C(c2c(F)cccc2OC)=NC3)ccc1C(=O)O | 0.769 | 0.619 |
| NC(=O)c1ccc(-c2nc(-c3ccccn3)c(-c3ccc4c(c3)OCO4)[nH]2)cc1 | 1.08 and 1.11 | 0.993 and 1.03 |
| Cc1[nH]c(/C=C2\C(=O)Nc3ccc(S(=O)(=O)N(C)c4cccc(Cl)c4)cc32)c(C)c1C(=O)N1CCN(C)CC1 | 0.402 | 0.639 |
| NC(=O)NO [Hydroxyurea] | 1.21 | 0.811 |
| CS(=O)(=O)CCNCc1ccc(-c2ccc3ncnc(Nc4ccc(OCc5cccc(F)c5)c(Cl)c4)c3c2)o1 [lapatinib] | 0.482 | 4.68 |
| O=C1CCC(N2C(=O)c3ccccc3C2=O)C(=O)N1 (centres undefined) [thalidomide] | 0.958 | 0.989 |
| O=C(Nc1ccc([N+](=O)[O-])cc1O)Nc1ccccc1Br | 0.469 | 0.605 |
| C/C=C/C/C=C/CCC(=O)[C@H]1O[C@H]1C(N)=O [Cerulenin] | 1.4 | 1.03 |
| COc1cc([C@@H]2c3cc4c(cc3[C@@H](O[C@@H]3O[C@@H]5CO[C@@H](C)O[C@H]5[C@H](O)[C@H]3O)[C@H]3COC(=O)[C@H]23)OCO4)cc(OC)c1O [Etoposide (VP-16)] | 0.655 | 0.658 |
| CC(C)C(=O)Nc1ccc([N+](=O)[O-])c(C(F)(F)F)c1 [Flutamide] | 0.917 | 1.09 |
